ClpP mod: qHTS Assay for Activators of ClpP. ATP-dependent Clp protease proteolytic subunit (Bacillus subtilis (strain 168)), P80244. purified B. subtilis ClpP, FRET peptide cleavage, 20 min. Potency, µM (doses to about 57.5 µM), without a hit: at the top dose activity change, negative = active. 1.9% of 340,000 active. AID 651965, 2013; active means well fitted falling curve with a large enough effect; inconclusive means small, poorly fitted or top-dose-only effect; inactive means no such curve, though single readings can be large or run the other way; further: the source files actives as falling curves though it sought activators and does not explain the sign; nearly all actives have a fitted effect of over 65% in size
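Purified B. subtilis ClpP, 10 microg/mL final in Tris/HCl pH8 with KCl, BSA, glycerol and Tween-20, cleaved an Abz/nitrotyrosine-quenched decapeptide. Fluorescence (ex 320, em 430) was read at 0 and 20 min at room temperature. Delta was normalized to 5.8 microM ADEP and DMSO/no-enzyme controls.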
Rango complex inh: Rango-importin beta binding inhibition | Q14974 | Rango CFP/YFP FRET sensor + importin beta, 45 min | Potency, µM (top dose mostly 92.2 µM), without a hit: top-dose inhibition of complex formation | 0.031% of 340,000 active; calls by dose curve;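 further: 0% = DMSO wells and 100% = buffer wells lacking importin beta; nearly all actives have a fitted effect of over 15% in size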
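Inhibition scored from the CFP 486 nm/YFP 530 nm FRET ratio 45 min after adding 0.125 microM importin beta to 50 nM Rango biosensor preincubated 5 min with compound (room temperature, PBS with DTT, Tween-20, BSA). No-importin wells as positive control.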
Rango release inh: prevents RanGTP from dissociating the Rango-importin beta complex; 0.071% of 340,000 active; AID 540253; Biochemical FRET Rango-importin beta, RanGTP-induced dissociation; O95149+P62826; Potency, µM (series often up to 46.1 µM), without a hit: at the top dose activity change, negative = inhibition; calls by dose curve; further: % of control where 0% means no effect; nearly all actives have a fitted effect of over 45% in size
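FRET read at 45 min, room temperature: inhibitors block the CFP/YFP signal rise when RanGTP (0.6 uM Ran, 2 mM GTP, 0.2 uM RCC1) frees Rango (0.1 uM) from importin beta (0.25 uM). Pre-read after 5 min compound exposure flags interference.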
TDP1 inh: TDP1 (human) enzyme inhibition; recombinant TDP1, AlphaScreen DNA substrate cleavage; Q9NUW8; Potency, µM (highest dose often 130 µM), for inactives: top-dose activity change, negative = inhibition, most hits filed as inhibitors; AID 485290; 0.28% of 350,000 active; further: on the % scale 0 is the no-effect control and ±100 the full control effect; nearly all actives have a fitted effect of over 40% in size
Target sequence (Q9NUW8 whole entry, looked up): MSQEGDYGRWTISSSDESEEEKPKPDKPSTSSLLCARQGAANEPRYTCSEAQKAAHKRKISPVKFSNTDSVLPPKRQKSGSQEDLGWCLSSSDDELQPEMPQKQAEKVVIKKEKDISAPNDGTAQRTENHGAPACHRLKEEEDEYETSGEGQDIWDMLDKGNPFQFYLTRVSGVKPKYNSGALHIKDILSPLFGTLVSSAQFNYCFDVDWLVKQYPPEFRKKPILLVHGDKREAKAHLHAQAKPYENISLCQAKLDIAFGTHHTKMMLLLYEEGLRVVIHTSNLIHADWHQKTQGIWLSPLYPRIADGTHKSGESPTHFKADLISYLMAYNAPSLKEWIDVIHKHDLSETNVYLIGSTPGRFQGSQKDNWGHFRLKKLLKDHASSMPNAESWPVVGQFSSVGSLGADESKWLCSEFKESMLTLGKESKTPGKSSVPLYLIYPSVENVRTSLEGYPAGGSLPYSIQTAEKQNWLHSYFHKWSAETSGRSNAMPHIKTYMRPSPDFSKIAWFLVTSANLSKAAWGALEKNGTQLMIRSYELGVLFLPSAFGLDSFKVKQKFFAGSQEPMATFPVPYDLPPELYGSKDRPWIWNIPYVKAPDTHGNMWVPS
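Tdp1 1 nM final; 15 min RT w/ cpd; substrate 15 nM, 5 min; beads 10 ug/ml, 10 min; AlphaScreen read. Neg ctrl: no enzyme.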
12-LOX inh: inhibitors of human 12S-lipoxygenase ALOX12; P18054; purified 12hLO, xylenol orange hydroperoxide absorbance; Potency, µM (highest dose often 108 µM), for inactives: top-dose activity change, negative = inhibition, hits mostly inhibitors; 1.1% of 580,000 active; AID 1671190; further: on the % scale 0 is the no-effect control and ±100 the full control effect
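Purified human 12hLO (150 nM final) in 25 mM Hepes, 0.01% Triton X-100, pH 7.0 was preincubated 15 min at room temperature with compound. Then 40 uM arachidonic acid was added, 30 min. Hydroperoxide was read by Fe-XO absorbance ratio 573/405 nm.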
PTAP TSG101 blk: blocks PTAP/TSG101 interaction to inhibit HIV-1 budding. Q99816. Fluorescence polarization, FITC-PTAP peptide / Tsg101 binding. Potency, µM (highest dose often 115 µM), without a hit: top-dose activity change, negative = inhibition, actives largely listed as inhibitors. 340,000 tested, under 10 active. AID 493005; active means well fitted inhibition curve with a large enough effect in the main read-out, with a control signal flat, not every such curve was filed as active; inconclusive means small, poorly fitted or top-dose-only effect, or effect the other way, or a change in a side signal; inactive means no such curve, though single readings can be large or run the other way; further: % of control where 0% means no effect
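Tsg101 binding domain (10 uM final) was mixed with compound and a FITC-labeled PTAP peptide (50 nM final) in HEPES pH 7.5 buffer with NaCl, Tween 20, EDTA and TCEP; fluorescence polarization was read after 20 min at r.t.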
* = called active by the depositor; ? = inconclusive; · = no result shown; ! = a repeat was not active; [ ] = another dose, or the depositor's remark. A selection: hits, their analogues and other compounds. The true share with any hit is near 2.4%. Unless noted, the call rests on the fitted dose curve; in most records, active means well fitted curve in the direction sought with a large enough effect; inconclusive means small, poorly fitted or top-dose-only effect, or another doubt; inactive means no such curve, though single readings can be large; an effect the other way counts as inactive or inconclusive. Potency means the concentration at half of the fitted maximal effect.

SMILES	ClpP mod	Rango complex inh	Rango release inh	TDP1 inh	12-LOX inh	PTAP TSG101 blk
Cc1[nH][nH]c(=O)c1C(c1ccc(-c2cccc(C(=O)O)c2)o1)c1c(C)[nH][nH]c1=O	·	1%	?	8.9µM*	-4%	-2%
CC(C)C(=O)Nc1cccc(NC(=S)NC(=O)c2ccc3c(c2)OCO3)c1	5%	0%	1%	1%	3.5µM*	2%
COC(=O)C1=CN(CCCN2CCCC2=O)C=C(C(=O)OC)C1c1cccs1	28µM*	-7%	-17%	0%	-13%	-5%
c1nnc2c3c4c(sc3ncn12)CCCC4	·	·	·	0%	·	·
Cc1ccc2nc(N/N=C\c3ccc([N+](=O)[O-])o3)nc(-c3ccccc3)c2c1	1%	0%	-19%	0%	-4%	2%
O=C(/C=C/c1ccc(Br)cc1)NC(=O)c1ccccc1O	·	3%	-4%	-1%	10%	-4%
CCOC(=O)c1sc(N)c(C(N)=O)c1C	·	3%	-6%	3%	?	-6%
COC(=O)CC(NC(=O)Cc1cc(C(C)=O)ccc1OC)c1cccs1 (configuration not stated)	·	·	·	·	22%	·
O=c1c2c(CO)c(-c3ccc(F)cc3)nn2ccn1Cc1ccccc1Cl	·	·	·	·	61%	·
NNC(=S)NCc1ccco1	-5%	2%	-5%	·	?	-1%
CCN(CC)C(=O)c1sc2nc(-c3cccs3)cc(-c3ccc(Cl)cc3)c2c1N	?	?	?	9%	-16%	?
CCOC(=O)c1c(NC(=O)c2ccc(C)cc2)sc2c1CC(C)(C)OC2	25µM*	1%	22%	?	-17%	4%
C/C(=N\NC(=S)NCCc1ccccc1)c1cccc(Br)c1	-2%	5%	-13%	8%	45µM*	1%
O=C(Nc1ccccc1-c1ccccc1)c1cccc(Cl)c1	·	·	·	·	-30%	·
O=C1OC2(c3ccccc31)c1cc(I)c(O)c(I)c1Oc1c2cc(I)c(O)c1I	·	·	·	29%	1.6µM*	·
O=c1oc2c(O)c(O)cc3c(=O)oc4c(O)c(O)cc1c4c23	-2%	?	-11%	0.1µM*	?	-3%
Fc1ccc(-c2csc(=S)[nH]2)cc1	·	3%	31%	3%	7.9µM*!	0%
Cc1nc2c(=O)n(C)c(=O)[nH]c2n1Cc1ccccc1	28µM*	1%	-4%	6%	?	-3%
CC[N+](C)(CC)CC(C[N+](C)(CC)CC)OCc1ccccc1	·	·	·	·	14µM*	·
COc1cc(NC(=O)c2ccc(NC(=O)N3CCSc4ncccc43)cc2)cc(OC)c1	32µM*	·	·	0%	?	·
COc1cccc(C(=O)N2C[C@@H](F)C[C@H]2C(=O)N2CCOCC2)c1	·	·	·	·	39%	·
O=C(NCc1cccnc1)c1ccc2c(c1)-c1ccccc1C2	·	·	·	·	21%	·
COc1ccc(S(=O)(=O)N2CCOC[C@H](Oc3ccc(C(F)(F)F)cn3)C2)cc1	·	·	·	·	12%[176 µM]	·
CC(C)CNC(=O)C(=O)Nc1ccc2cc[nH]c2c1	·	·	·	·	35µM*	·
CCCCCNc1nc(-c2ccccc2)nc(-n2ccnc2)n1	25µM*	0%	8%	5%	11%	1%
SMILES	ClpP mod	Rango complex inh	Rango release inh	TDP1 inh	12-LOX inh	PTAP TSG101 blk
CN1CCOC[C@H]2CCN(C(=O)c3cccc4[nH]ccc34)C[C@H]21	·	·	·	·	69%	·
N#Cc1c(Cl)nc(N/N=C/c2ccc(Cl)c([N+](=O)[O-])c2)c(Cl)c1Cl	·	·	·	·	1%	·
COc1ccccc1CNC[C@@H]1C=C(C)[C@H](Cc2nc3c(C)cccc3[nH]2)C[C@H]1C(C)C	·	·	·	·	56µM*	·
Cn1cnc(S(=O)(=O)N2CCC(Oc3ncccc3C(=O)N3CCOCC3)C2)c1 (configuration not stated)	·	·	·	·	55%	·
CCCc1sc(C(=O)Nc2ccccc2O)cc1CC	·	·	·	·	13µM*	·
CN(C)C1(CN=Cc2cc(Cl)cc([N+](=O)[O-])c2O)CCCCC1	·	5%	0%	16%	18µM*	-11%
CCOC(=O)C1CCN(C(=O)CN2C(=O)C(C(C)C)Oc3ccccc32)CC1 (configuration not stated)	3.5µM*	-1%	9%	7%	14%	-3%
O=C(Nc1ccc(CN2CCCC2)cc1)c1n[nH]c2ccccc12	·	·	·	·	64%	·
CC(OC(=O)c1snc(C(=O)NC2CCCCC2)c1N)C(=O)NC(C)(C)C (configuration not stated)	28µM*	-2%	-4%	2%	136%[57.4 µM]	-4%
O=C(O)c1ccc(N2C(=O)c3[nH]nc(-c4ccccc4)c3C2c2ccccc2)cc1 (configuration not stated)	1%	-1%	22%	3%	1%	-3%
CCC1(CC)C(=O)C(C)(C)C(=O)OC1c1cccs1 (configuration not stated)	28µM*	0%	2%	7%	0%	-2%
Cc1cc(NC(=O)CCC(=O)N(c2cccc(F)c2)C(C(=O)NC2CCCC2)c2ccc(C)o2)no1 (configuration not stated)	28µM*	-1%	10%	1%	-19%	-3%
CC(=O)OC[C@H]1O[C@@H](Sc2cccc3cccnc23)[C@H](OC(C)=O)[C@@H](OC(C)=O)[C@H]1OC(C)=O	4µM*	-1%	7%	5%	-16%	-2%
Cc1cn2c(=O)c(S(=O)(=O)NCCc3ccc(Cl)cc3)c(C)nc2s1	?	·	·	5%	-15%	·
CCCc1nc2ccccc2c(C(=O)OCC(N)=O)c1CC	·	·	·	·	-13%	·
S=C(Nc1ccccc1)Nc1nc2ccccc2n1CCOc1ccc(Cl)cc1	2%	-1%	5%	12%	8.9µM*	-4%
CCCOc1ccc(C(=O)NNC(=S)NC(=O)c2ccco2)cc1	-3%	0%	0%	·	40µM*	-2%
Cc1ccc(C(=O)N2CCC3(CC2)N=C(c2ccc(Cl)cc2)NO3)s1	·	·	·	·	4%	·
NC(=O)c1ccccc1NS(=O)(=O)c1ccc2c(c1)OCCO2	25µM*	-1%	-1%	2%	-3%	-7%
